High-throughput results: PubChem BioAssay, National Center for Advancing Translational Sciences (NCATS)
LmPK inh: blocks Leishmania mexicana pyruvate kinase activity; 290,000 compounds, 0.37% hits; purified LmPK, Kinase-Glo ATP luminescence, 1 h; AID 1721; Potency, µM (doses to about 57.5 µM), most hits filed as inhibitors; Q27686
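ATP generated from ADP (0.1 mM) and PEP (0.5 mM) by 0.1 nM LmPK over 1 h at room temperature (pH 7.2 imidazole buffer) was detected by coupled luciferase luminescence. Values were normalized to uninhibited and no-enzyme wells.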
Shiga toxin inh: blocks Shiga toxin action in Vero cells | Vero cells, Shiga toxin protein synthesis inhibition reporter | inhibition, % at 38.7 µM | 290,000 compounds, 9.2% hits | AID 2315; in the data active = inhibition mostly above about 28%, no sharp cut-off; inactive = mostly below about 43%
CHX counter: counter-screen for Shiga toxin inhibitors: cycloheximide protein synthesis inhibition. cell reporter, cycloheximide protein synthesis inhibition counterscreen. max response, %. 300,000 compounds, 12% hits. AID 2314; in the data active = max response mostly above about 13%, no sharp cut-off; inactive = mostly below about 14%; also: read at 38.3 µM for the half of the compounds with a filed dose
NS1 inh: inhibitors of influenza NS1 protein function. AID 2326. 270,000 compounds, 0.4% hits. Potency, µM (doses to about 46.1 µM); calls by dose curve; also: actives are rising curves; nearly all actives have a fitted effect of over 50% in size
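Recovery from NS1-induced slow growth read by OD600 in budding yeast switched to galactose assay medium (pH 6.0, -URA) at 1:100 dilution. Compound 23 nl per well; the matching strain lacking NS1 serves as control.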
Giardia FBPA inh: Giardia lamblia aldolase inhibition. A8B2U2. 290,000 compounds, 0.71% hits. Potency, µM (highest dose often 59.6 µM), actives largely listed as inhibitors. purified Giardia FBPA; also: nearly all actives have a fitted effect of over 55% in size
Target sequence (A8B2U2 whole entry, looked up): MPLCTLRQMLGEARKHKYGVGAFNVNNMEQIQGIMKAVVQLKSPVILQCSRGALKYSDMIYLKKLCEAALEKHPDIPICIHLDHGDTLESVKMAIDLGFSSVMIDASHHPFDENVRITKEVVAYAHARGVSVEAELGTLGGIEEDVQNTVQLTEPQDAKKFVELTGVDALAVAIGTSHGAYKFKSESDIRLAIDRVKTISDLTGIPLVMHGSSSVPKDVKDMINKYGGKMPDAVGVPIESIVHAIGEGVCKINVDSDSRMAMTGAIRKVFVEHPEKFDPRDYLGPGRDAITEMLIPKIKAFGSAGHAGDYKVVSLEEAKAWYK
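40 nM FBPA preincubated 10 min at RT with compound (up to 57.5 uM final), then substrate plus GAPDH/TPI/NAD/arsenate coupling and diaphorase/resazurin added. Fluorescence read after 20 min at RT, 525/598 nm.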
A number is an active result; n = inactive; u = inconclusive; x = no result shown; [ ] = dose if it differs, or a comment. The list is not random: actives were taken first. Their share in the collection is about 14%. Unless noted, calls follow the shape of the dose curve; as a rule, active = well fitted curve in the direction sought with a large enough effect; inconclusive = small, poorly fitted or top-dose-only effect, or another doubt; inactive = no such curve, though single readings can be large; an effect the other way counts as inactive or inconclusive.

SMILES	LmPK inh	Shiga toxin inh	CHX counter	NS1 inh	Giardia FBPA inh
Cc1cc(-c2ccc(C(C)C)c(S(=O)(=O)NCc3ccco3)c2)on1	n	33.9	30.1	n	n
O=C(N/N=C/c1ccc(O)cc1)NC12CC3CC(CC(C3)C1)C2	n	n	n	n	n
COc1ccc(NC(=O)CN2CCCCC2)cc1	n	n	34	n	n
COc1ccc(OC)c(N(CC(=O)NC2CCCCCC2)S(=O)(=O)c2ccc(C)cc2)c1	n	n	n	n	x
O=C(NCC1CCCCC1)C12CN(Cc3ccccc3)CC1C(c1cccc([N+](=O)[O-])c1)=NO2 (stereo not drawn)	n	n	n	n	n
COc1ccc(-n2c(C)cc(=O)[nH]c2=O)cc1	n	n	n	n	n
Cc1ccc2[nH]c(C)c(CC(=O)O)c2c1	n	n	n	n	u
C=CCNc1nc2ccccc2c(=O)[nH]1	n	n	n	n	n
COc1ccc(C(=O)O/N=C(\N)c2cccc(C)c2)cc1OC	n	45.1	36.0	n	n
O=C(Nc1sc2c(c1C(=O)NCCO)CCCC2)c1ccco1	n	n	n	n	n
Cc1ccc(C(=O)COc2nc(C)nc3ccccc23)cc1	n	80	24	n	n
CN1CCN(C(=O)CCCOc2ccc(Cl)cc2Cl)CC1	n	n	n	n	n
Cc1ccc2nc(SCc3ccc([N+](=O)[O-])cc3)[nH]c2c1	n	73.2	40.4	n	n
COc1ccccc1-c1cc(C(=O)N2CCOCC2)no1	n	89	29	n	n
CCO[C@@H]1OC(C(=O)NC2CC2)=C[C@H](c2c[nH]c3ccccc23)[C@H]1CCCO	n	52.1	n	n	n
COc1ccccc1Nc1nc(Cl)nc(NC(C)(C)C)n1	n	n	11	n	n
O=C(NCc1ccncc1)C(=O)N/N=C/c1ccccc1OCc1ccccc1	n	n	n	x	n
COc1ccc(CC(=O)OCC(=O)c2ccc(OC)cc2)cc1	n	n	n	n	n
CNC(=S)N/N=C/c1cc(C)n(-c2ccc(Cl)c(Cl)c2)c1C	n	n	22	n	n
NC(=O)c1cccc(CC(=O)c2ccccc2)c1	n	n	n	n	n
CCc1ccc(C2=NNC(=Nc3cccc(S(=O)(=O)N(C)C)c3)SC2)cc1	n	n	n	n	n
Nc1ccn([C@@H]2O[C@H](COC(=O)C34CC5CC(CC(C5)C3)C4)[C@@H](O)[C@@H]2O)c(=O)n1	x	x	x	n	x
S=C(NCc1ccc(Cl)c(Cl)c1)NCc1ccco1	n	n	n	n	n
CCCC(=O)Nc1ccc(C(=O)NNC(=S)NC(=O)c2cccs2)cc1	n	n	n	n	n
Oc1ccc(C=Nc2ccccc2-c2nc3ccccc3[nH]2)c(O)c1	n	n	13	n	n
SMILES	LmPK inh	Shiga toxin inh	CHX counter	NS1 inh	Giardia FBPA inh
Oc1ccc(NC(=S)N=Nc2c(O)[nH]c3ccccc23)cc1	n	51	n	n	n
O=C(Oc1ccccc1C(=S)N1CCOCC1)c1cccc([N+](=O)[O-])c1	n	n	n	n	n
COc1ccccc1NC(CC(=O)c1ccccc1)C(=O)OCC(=O)c1ccc(C)c(C)c1 (stereo not drawn)	n	37	40	n	n
COc1ccc(NC(=O)c2cccc(-c3ccc(O)cc3)c2)cn1	n	n	n	n	n
Cc1ccsc1/C=C(\C#N)C(=O)NCc1cccnc1	n	n	n	n	n
CCCCc1ccc(NC(=S)N2CCN(c3ncccn3)CC2)cc1	n	n	n	n	n
CC1CCCN(c2ccc(C(=O)Nc3ccc4c(c3)OCO4)cc2[N+](=O)[O-])C1 (stereo not drawn)	n	n	17	n	n
Cc1ccc2nc(-c3ccccc3)cn2c1	7.08µM	n	n	n	n
O=C(Cc1ccccc1[N+](=O)[O-])NCCC1=CCCCC1	n	61.1	25.7	n	n
COc1ccc(CNC(=O)CN(c2ccc(C)cc2)S(=O)(=O)c2c(C)nn(C)c2C)cc1	n	n	n	n	n
COc1ccc(C(=O)NCCSCc2cccc(Cl)c2)cc1OC	n	n	n	n	n
COc1ccccc1Nc1nc(C)c(C(=O)Nc2ccccc2)s1	n	n	n	x	n
CSc1ccc(CNc2ccc(Cl)cc2)cc1	n	79.3	26.7	n	n
O=C(Nc1ccc(-n2cccc2)cc1)C1CC1	n	n	23	x	n
Cc1ccc(C(=O)/C=C/Nc2cccc([N+](=O)[O-])c2)o1	n	63	64	n	n
COC(=O)Nc1cc(C(=O)c2ccc(Cl)cc2Cl)c[nH]1	n	n	n	n	n
O=C(NCc1ccco1)c1ccc([N+](=O)[O-])o1	n	n	12	n	n
O=C(Cn1c(C(=O)NCc2ccco2)cc2sccc21)c1ccccc1	n	n	24	n	n
Cn1cc(Cl)c(C(=O)OCC(=O)Nc2nc(-c3ccc(Br)cc3)cs2)n1	n	65.4	21.8	n	n
Cc1noc(NS(=O)(=O)c2ccc(N/C=C/C(=O)c3ccc4c(c3)OCO4)cc2)c1C	n	120	59	n	x
CC(C)C[C@H](NC(=O)[C@H](CO)NC(=O)CNC(=O)[C@H](CCCCN)NC(=O)[C@H](CCCN=C(N)N)NC(=O)[C@H](C)NC(=O)[C@H](Cc1ccccc1)NC(=O)[C@@H](N)CCCN=C(N)N)C(=O)N[C@@H](CCCN=C(N)N)C(=O)N[C@@H](CCC(N)=O)C(=O)N[C@@H](CCCCN)C(=O)N[C@@H](CC(N)=O)C(=O)N[C@H](C(=O)O)C(C)C	x	n	n	x	n
COc1ccccc1Nc1nnc(SCC2CCCCO2)s1 (stereo not drawn)	14µM	n	26	x	n
Cc1cc2[nH]c(=O)c(=O)[nH]c2cc1S(=O)(=O)N1CCC(C)CC1	n	n	n	n	n
COc1ccc(CC(=O)O/N=C(\N)c2ccccn2)cc1	n	75	64	n	n
CC(=O)O[C@@]1(C(C)=O)CCC2C3C=C(Cl)C4=CC(=O)C5CC5[C@@]4(C)C3CC[C@]21C (stereo partly drawn)	x	x	x	x	n
SMILES	LmPK inh	Shiga toxin inh	CHX counter	NS1 inh	Giardia FBPA inh
Nc1nc2ccccc2n1C(=O)c1ccccc1	6.3µM	n	n	n	n
COc1cccc2cc(-c3csc(NC(=O)CCC(=O)NCCCN4CCC(C)CC4)n3)c(=O)oc12	u	73	28	n	n
Cc1cc2nc3c(=O)[nH]c(=S)[nH]c3nc2cc1NC(=O)C(F)(F)F	n	n	n	n	u
COC(=O)c1ccc(/C=N\N2CCN(c3ccccc3)CC2)cc1	n	118	21	n	n
Cc1ccc2nc(-c3ccccc3)oc(=O)c2c1	n	n	n	n	n
c1csc(-c2nc(CN3CCSCC3)cs2)c1	16µM	76	45	n	n
CCN1CCN(C(=O)/C=C/c2ccc3c(c2)OCO3)CC1	n	n	n	n	n
COc1ccc(-c2cn3c(C)c(C(=O)N4CCN(c5ccc(F)cc5)CC4)sc3n2)cc1	n	n	n	n	n
Cc1nn2c(-c3ccncc3)nnc2c2ccccc12	n	n	n	n	n
Cc1nc(Nc2cccc(F)c2)c2oc3ccccc3c2n1	n	97.3	28.4	n	n
Clc1ccc(OC2CCN(Cc3nc(CC4CC4)no3)CC2)cc1	n	n	n	n	n
COc1ccc(-c2ccc([C@H]3[C@@H]4C=CCC[C@@]4(C)C(=O)N3Cc3ccccc3)c(F)c2)cc1OC	n	n	37	n	n
COc1ccccc1NS(=O)(=O)c1cccs1	n	n	n	n	u
COc1ccc(-c2sc(NC(C)=O)nc2-c2ccccc2)cc1	n	n	n	n	n
Cc1noc(NS(=O)(=O)c2ccc(N/C=C\C(=O)c3ccc(F)cc3)cc2)c1C	n	90	61	n	n
CCCc1cc(=O)n2nc(N3CCC(C(=O)N4CCN(c5cccc(OC)c5)CC4)CC3)sc2n1	n	n	n	n	x
